This note sets out measurements from publication PMC7862700, “An all-to-all approach to the identification of sequence-specific readers for epigenetic DNA modifications on cytosine”.

Holding throughout (assay): DAPPL (digital affinity profiling via proximity ligation, sequencing); 10 mM Tris-HCl pH 7.5, 50 mM NaCl, 1 mM DTT, 4% glycerol, room temperature, 30 min; GST-TFs on glutathione beads, 16-mer random dsDNA library, 0.1% formaldehyde crosslink after washing; high values mean tight binding
The target in one assay is T1, FLI1 (Homo sapiens, UniProt Q01543 1-452).
T1 sequence: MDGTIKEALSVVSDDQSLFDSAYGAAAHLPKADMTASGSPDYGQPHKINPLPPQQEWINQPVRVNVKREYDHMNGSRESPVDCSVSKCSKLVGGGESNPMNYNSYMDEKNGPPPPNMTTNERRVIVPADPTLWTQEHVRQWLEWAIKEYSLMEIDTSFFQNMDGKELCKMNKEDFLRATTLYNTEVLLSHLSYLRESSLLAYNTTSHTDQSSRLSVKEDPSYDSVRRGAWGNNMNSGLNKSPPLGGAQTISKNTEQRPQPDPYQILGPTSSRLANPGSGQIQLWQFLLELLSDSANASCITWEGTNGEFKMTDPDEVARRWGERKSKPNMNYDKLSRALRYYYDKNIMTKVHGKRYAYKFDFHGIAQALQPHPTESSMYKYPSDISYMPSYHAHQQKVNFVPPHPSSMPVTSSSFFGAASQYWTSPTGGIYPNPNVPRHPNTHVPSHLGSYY
The settings on record: protein: recombinant; tags: N-terminal GST; dsDNA, one strand shown. Put shortly:
(§1)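 Sequencing on an Illumina NextSeq500 followed washing, crosslinking with 0.1% formaldehyde, proximity ligation (BsaI/T4 ligase, 1 h, 37 °C) and PCR amplification of pools that had been incubated for 30 min at room temperature with 200 nmole of a random double-stranded 16-mer DNA library in Tris/NaCl/DTT/glycerol buffer. Each pool held DNA-barcoded human transcription factors, expressed in yeast as GST fusions and captured on glutathione beads, plus a tag-only sample. Binding signal is a hexamer's read frequency for a factor divided by its frequency in the tag-only sample.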

The target of another assay is T2, ELK1 (Homo sapiens, UniProt P19419 1-428).
T2 sequence: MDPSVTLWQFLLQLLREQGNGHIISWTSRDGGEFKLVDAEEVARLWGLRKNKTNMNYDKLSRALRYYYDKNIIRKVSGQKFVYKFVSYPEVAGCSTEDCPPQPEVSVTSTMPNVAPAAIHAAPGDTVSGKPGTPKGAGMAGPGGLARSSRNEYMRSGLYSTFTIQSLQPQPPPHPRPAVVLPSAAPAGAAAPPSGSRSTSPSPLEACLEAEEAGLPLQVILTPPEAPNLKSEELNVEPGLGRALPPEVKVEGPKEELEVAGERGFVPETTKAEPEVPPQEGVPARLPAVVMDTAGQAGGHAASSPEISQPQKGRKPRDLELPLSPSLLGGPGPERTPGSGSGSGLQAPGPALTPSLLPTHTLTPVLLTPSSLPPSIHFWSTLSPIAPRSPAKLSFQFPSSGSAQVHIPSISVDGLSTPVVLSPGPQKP
The settings on record: protein: recombinant; tags: N-terminal GST; dsDNA, one strand shown. Put shortly: as §1

The target in another assay is T3, GABPA (Homo sapiens, UniProt Q06546 1-454).
T3 sequence: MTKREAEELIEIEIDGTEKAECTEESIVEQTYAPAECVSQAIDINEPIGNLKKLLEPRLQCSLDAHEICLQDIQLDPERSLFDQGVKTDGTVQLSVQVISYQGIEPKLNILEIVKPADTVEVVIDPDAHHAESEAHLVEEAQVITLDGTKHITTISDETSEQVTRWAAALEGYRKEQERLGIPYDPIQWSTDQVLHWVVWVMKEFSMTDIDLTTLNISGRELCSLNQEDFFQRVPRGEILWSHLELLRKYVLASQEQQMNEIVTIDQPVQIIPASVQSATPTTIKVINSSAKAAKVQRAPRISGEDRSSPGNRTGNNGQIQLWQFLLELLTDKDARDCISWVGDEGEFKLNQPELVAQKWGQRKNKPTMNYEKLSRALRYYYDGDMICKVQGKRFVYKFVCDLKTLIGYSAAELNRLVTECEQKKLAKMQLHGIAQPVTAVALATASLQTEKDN
Conditions: protein: recombinant; tags: N-terminal GST; dsDNA, one strand shown. The essentials:
as §1

Another assay has as its target T4, ERG (Homo sapiens, UniProt P11308 1-479).
T4 sequence: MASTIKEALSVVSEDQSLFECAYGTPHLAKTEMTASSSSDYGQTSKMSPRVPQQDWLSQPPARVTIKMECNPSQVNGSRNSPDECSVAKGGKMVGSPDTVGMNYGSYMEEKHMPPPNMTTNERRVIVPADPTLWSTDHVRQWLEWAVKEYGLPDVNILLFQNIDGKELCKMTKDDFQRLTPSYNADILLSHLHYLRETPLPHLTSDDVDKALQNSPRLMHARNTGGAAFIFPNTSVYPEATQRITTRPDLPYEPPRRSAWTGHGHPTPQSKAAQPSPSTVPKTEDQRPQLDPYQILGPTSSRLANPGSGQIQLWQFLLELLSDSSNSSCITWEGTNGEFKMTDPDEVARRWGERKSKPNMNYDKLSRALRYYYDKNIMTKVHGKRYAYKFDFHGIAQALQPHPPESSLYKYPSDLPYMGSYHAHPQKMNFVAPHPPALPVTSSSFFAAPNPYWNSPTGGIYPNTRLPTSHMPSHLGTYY
Conditions: protein: recombinant; tags: N-terminal GST; dsDNA, one strand shown. The essentials:
as §1

Another assay addresses ELF1 (Homo sapiens, UniProt P32519 1-619). The settings on record: protein: recombinant; tags: N-terminal GST; dsDNA, one strand shown. Put shortly:
as §1

The next assay addresses T5, EHF (Homo sapiens, UniProt Q9NZC4 1-300).
T5 sequence: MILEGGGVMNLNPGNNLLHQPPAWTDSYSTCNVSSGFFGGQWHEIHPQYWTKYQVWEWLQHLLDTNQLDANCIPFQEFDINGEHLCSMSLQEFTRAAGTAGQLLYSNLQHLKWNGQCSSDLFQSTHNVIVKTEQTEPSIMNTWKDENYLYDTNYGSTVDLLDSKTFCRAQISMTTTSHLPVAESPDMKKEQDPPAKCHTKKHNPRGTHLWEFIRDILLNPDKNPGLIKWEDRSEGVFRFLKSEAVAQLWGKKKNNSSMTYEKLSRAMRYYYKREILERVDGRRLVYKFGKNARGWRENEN
Conditions: protein: recombinant; tags: N-terminal GST; dsDNA, one strand shown. The essentials: as §1

The target in a further assay is SPI1 (Homo sapiens, UniProt P17947 1-270). Conditions: protein: recombinant; tags: N-terminal GST; dsDNA, one strand shown. Put shortly:
as §1

In a further assay the target is T6, ELK3 (Homo sapiens, UniProt P41970 1-407).
T6 sequence: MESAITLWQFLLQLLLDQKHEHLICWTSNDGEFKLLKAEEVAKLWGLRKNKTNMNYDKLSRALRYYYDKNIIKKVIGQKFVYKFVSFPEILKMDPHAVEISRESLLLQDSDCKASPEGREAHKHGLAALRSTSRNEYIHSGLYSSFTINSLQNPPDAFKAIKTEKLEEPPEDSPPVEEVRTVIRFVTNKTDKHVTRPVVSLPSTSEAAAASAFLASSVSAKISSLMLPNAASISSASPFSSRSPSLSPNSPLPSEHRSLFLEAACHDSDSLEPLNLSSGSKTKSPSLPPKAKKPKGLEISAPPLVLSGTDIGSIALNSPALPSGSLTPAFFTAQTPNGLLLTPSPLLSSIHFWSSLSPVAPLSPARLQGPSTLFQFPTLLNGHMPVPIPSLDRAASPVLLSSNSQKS
Conditions: protein: recombinant; tags: N-terminal GST; dsDNA, one strand shown. Put shortly: as §1

Another assay addresses T7, FEV (Homo sapiens, UniProt Q99581 1-238).
T7 sequence: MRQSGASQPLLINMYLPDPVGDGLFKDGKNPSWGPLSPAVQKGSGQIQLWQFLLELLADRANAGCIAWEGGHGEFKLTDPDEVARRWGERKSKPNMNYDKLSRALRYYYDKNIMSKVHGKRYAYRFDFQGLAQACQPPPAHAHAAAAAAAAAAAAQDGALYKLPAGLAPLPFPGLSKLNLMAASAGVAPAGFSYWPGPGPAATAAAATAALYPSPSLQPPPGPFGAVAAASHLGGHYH
Conditions: protein: recombinant; tags: N-terminal GST; dsDNA, one strand shown. The essentials:
as §1

The target of another assay is ETV5 (Homo sapiens, UniProt P41161 1-510). Conditions: protein: recombinant; tags: N-terminal GST; dsDNA, one strand shown. Put shortly: as §1
The target of a further assay is HSF1 (Homo sapiens, UniProt Q00613 1-529). The settings on record: protein: recombinant; tags: N-terminal GST; chain copies: 3; dsDNA, one strand shown. Put shortly:
as §1

The target of a further assay is T8, SPIC (Homo sapiens, UniProt Q8N5J4 1-248).
T8 sequence: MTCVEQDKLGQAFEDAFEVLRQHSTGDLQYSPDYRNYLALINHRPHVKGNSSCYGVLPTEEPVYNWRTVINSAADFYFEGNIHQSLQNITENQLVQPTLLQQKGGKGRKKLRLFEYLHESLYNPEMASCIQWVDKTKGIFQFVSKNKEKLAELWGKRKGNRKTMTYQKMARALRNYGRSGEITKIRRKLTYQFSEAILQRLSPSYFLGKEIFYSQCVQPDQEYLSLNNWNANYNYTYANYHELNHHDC
Conditions: protein: recombinant; tags: N-terminal GST; dsDNA, one strand shown. Put shortly: as §1

The target in another assay is ELF4 (Homo sapiens, UniProt Q99607 1-663). Conditions: protein: recombinant; tags: N-terminal GST; dsDNA, one strand shown. The essentials: as §1
For another assay, the target named is T9, ELK4 (Homo sapiens, UniProt P28324-2 1-405).
T9 sequence: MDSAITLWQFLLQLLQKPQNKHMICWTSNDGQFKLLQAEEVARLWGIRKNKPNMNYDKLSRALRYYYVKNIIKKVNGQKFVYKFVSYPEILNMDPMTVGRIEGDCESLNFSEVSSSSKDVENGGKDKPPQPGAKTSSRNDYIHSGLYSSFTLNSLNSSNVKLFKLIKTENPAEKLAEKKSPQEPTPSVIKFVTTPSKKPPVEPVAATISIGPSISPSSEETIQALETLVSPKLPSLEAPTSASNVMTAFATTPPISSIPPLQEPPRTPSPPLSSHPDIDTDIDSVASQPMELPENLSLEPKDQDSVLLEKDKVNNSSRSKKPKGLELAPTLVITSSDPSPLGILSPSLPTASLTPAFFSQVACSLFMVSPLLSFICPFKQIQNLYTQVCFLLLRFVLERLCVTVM
The settings on record: protein: recombinant; tags: N-terminal GST; dsDNA, one strand shown. Put shortly:
as §1

The target in the next assay is T10, ETV2 (Homo sapiens, UniProt O00321 1-342).
T10 sequence: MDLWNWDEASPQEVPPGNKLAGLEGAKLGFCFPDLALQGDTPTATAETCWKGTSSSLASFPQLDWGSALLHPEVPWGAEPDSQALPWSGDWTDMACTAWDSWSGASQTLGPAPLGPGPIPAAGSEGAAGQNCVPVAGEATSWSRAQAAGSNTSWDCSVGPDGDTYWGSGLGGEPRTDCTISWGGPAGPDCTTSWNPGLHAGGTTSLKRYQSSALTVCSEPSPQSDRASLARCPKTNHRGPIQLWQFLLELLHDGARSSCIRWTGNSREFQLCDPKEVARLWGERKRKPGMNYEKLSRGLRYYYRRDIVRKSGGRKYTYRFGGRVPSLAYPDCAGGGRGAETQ
Conditions: protein: recombinant; tags: N-terminal GST; dsDNA, one strand shown. Put shortly:
as §1

The target of another assay is T11, ELF3 (Homo sapiens, UniProt P78545 1-371).
T11 sequence: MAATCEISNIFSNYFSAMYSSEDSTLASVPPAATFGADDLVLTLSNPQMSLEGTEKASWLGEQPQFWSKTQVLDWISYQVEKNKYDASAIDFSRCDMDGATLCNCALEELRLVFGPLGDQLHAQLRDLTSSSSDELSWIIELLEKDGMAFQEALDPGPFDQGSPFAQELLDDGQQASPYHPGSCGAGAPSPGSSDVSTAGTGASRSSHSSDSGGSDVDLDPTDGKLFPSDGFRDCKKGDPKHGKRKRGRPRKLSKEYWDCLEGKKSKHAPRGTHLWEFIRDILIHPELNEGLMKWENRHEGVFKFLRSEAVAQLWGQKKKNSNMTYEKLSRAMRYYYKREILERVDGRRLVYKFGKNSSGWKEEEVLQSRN
The settings on record: protein: recombinant; tags: N-terminal GST; dsDNA, one strand shown. The essentials:
as §1

The target of another assay is ETV1 (Homo sapiens, UniProt P50549 1-477). Conditions: protein: recombinant; tags: N-terminal GST; dsDNA, one strand shown. The essentials: as §1
Chain of ETV1 (P50549 whole entry): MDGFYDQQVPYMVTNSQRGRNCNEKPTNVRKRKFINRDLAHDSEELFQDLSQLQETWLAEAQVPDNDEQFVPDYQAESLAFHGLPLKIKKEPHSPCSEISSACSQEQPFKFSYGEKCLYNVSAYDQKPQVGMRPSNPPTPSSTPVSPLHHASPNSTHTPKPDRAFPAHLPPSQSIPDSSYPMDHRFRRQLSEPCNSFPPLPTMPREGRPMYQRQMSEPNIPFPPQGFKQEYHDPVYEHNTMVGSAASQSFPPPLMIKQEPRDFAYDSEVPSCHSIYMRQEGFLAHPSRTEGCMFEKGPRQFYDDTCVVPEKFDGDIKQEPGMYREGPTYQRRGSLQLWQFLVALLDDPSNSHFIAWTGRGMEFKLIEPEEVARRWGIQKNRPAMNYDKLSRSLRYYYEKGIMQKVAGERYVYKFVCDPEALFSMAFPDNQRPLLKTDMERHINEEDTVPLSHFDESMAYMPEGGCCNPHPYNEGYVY

Chain of ELF4 (Q99607 whole entry): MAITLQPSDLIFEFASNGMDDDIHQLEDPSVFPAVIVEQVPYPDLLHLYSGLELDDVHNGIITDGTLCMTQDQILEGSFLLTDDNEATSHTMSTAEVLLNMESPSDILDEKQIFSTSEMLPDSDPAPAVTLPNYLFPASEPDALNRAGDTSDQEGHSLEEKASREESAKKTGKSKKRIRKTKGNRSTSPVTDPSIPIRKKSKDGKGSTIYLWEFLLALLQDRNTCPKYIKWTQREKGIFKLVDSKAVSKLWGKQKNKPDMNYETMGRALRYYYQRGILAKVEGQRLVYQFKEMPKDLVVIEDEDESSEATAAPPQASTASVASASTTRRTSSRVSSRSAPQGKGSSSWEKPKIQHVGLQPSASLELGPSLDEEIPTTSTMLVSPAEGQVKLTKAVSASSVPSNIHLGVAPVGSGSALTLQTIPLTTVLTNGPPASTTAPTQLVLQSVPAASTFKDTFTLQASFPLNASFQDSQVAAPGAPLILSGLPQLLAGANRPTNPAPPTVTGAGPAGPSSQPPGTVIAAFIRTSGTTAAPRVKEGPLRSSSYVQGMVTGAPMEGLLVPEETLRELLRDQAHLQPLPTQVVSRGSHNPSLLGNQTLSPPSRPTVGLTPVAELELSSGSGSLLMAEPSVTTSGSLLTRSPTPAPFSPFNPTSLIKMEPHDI
Chain of HSF1 (Q00613 whole entry): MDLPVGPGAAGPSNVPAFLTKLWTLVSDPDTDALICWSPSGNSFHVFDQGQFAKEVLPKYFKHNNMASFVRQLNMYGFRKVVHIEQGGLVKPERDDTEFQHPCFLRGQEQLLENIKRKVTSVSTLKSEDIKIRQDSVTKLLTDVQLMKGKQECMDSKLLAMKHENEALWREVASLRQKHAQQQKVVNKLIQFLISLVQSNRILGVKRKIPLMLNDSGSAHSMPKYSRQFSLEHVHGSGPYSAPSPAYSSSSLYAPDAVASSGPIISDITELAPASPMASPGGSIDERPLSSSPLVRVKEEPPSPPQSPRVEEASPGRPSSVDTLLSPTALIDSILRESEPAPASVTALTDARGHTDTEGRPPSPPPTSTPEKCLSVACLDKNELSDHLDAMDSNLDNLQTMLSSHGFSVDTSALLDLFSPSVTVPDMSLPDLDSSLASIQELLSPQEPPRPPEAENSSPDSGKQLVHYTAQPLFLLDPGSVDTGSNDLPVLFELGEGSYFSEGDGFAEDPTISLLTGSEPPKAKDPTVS
Chain of ELF1 (P32519 whole entry): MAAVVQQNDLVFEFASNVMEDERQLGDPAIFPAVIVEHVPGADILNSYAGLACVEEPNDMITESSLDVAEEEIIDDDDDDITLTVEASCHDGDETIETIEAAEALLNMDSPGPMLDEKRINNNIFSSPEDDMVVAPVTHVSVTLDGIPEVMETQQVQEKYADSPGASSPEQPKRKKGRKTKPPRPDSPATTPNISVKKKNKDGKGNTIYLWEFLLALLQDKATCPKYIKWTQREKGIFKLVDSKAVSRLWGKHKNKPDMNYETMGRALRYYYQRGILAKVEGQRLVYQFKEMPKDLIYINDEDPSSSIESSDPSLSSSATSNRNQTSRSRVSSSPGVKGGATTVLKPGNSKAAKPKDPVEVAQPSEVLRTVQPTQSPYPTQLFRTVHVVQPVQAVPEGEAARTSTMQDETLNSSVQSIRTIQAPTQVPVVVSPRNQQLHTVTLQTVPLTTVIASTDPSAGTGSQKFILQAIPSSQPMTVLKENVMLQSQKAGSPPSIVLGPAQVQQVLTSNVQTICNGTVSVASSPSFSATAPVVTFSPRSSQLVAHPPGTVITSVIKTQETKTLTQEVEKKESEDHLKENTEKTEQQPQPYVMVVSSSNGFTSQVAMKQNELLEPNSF
Chain of ETV5 (P41161 whole entry): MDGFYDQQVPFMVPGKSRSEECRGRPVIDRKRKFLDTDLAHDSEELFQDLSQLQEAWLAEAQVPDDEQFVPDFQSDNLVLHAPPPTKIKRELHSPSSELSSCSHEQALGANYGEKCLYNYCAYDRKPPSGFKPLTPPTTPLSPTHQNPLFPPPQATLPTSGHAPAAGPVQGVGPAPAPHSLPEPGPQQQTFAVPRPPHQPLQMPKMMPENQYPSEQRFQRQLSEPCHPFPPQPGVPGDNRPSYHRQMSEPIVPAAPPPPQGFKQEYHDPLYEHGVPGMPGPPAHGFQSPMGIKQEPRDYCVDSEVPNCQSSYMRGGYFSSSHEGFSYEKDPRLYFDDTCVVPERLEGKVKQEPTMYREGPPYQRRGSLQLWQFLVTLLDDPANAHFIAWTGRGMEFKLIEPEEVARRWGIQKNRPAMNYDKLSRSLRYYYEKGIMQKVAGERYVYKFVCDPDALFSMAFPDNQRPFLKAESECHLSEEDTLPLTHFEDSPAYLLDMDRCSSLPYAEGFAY

As to CGCTAG, the binding signal with FLI1 is 1.07 fold enrichment (6-mer frequency, TF over GST control); with ELK1 it was 1.06 fold enrichment (6-mer frequency, TF over GST control); with GABPA it was 1.09 fold enrichment (6-mer frequency, TF over GST control); in the assay with ERG, 1.03 fold enrichment (6-mer frequency, TF over GST control); with ELF1, 1.04 fold enrichment (6-mer frequency, TF over GST control); with EHF, 1.12 fold enrichment (6-mer frequency, TF over GST control). For the same sequence, the binding signal is 1.09 fold enrichment (6-mer frequency, TF over GST control) with SPI1; 1.3 fold enrichment (6-mer frequency, TF over GST control) with ELK3; 1.06 fold enrichment (6-mer frequency, TF over GST control) in the assay with FEV; 1.02 fold enrichment (6-mer frequency, TF over GST control) with ETV5; 1.29 fold enrichment (6-mer frequency, TF over GST control) with HSF1; 1.03 fold enrichment (6-mer frequency, TF over GST control) with SPIC. The binding signal was 1.11 fold enrichment (6-mer frequency, TF over GST control) with ELF4; 1.09 fold enrichment (6-mer frequency, TF over GST control) with ELK4; 1.19 fold enrichment (6-mer frequency, TF over GST control) in the assay with ETV2; 1.01 fold enrichment (6-mer frequency, TF over GST control) with ELF3; 1.03 fold enrichment (6-mer frequency, TF over GST control) with ETV1.
